Experimental data as given in PubChem BioAssay (NCI).
Compounds without any hit were thinned out: in the full panel of roughly 79,000, 15% have a hit. Values without a mark were called inactive. Active and inactive are the calls of the source. Cut-off read from the data, not from the text of the source: active = growth inhibition above about 70%; inactive = the rest.

Columns and labels:
[1] = NCI Yeast Anticancer Drug Screen. Data for the rad50 strain (AID 155);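 note: 0% = growth of vehicle-only cultures of the same strain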; details: S. cerevisiae rad50 strain growth inhibition; at 50.0 µM; stronger effect = higher value
How it was run: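 Yeast carrying a defined DNA repair defect were exposed to test compounds, and growth was compared with vehicle-treated controls to give percent inhibition.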

[2] = NCI Yeast Anticancer Drug Screen. Data for the mec2-1 strain (AID 157); details: S. cerevisiae mec2-1 strain, at 50.0 µM, stronger effect = higher value
How it was run: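 Growth inhibition is read against vehicle-treated controls after compound exposure of the mec2-1 yeast strain, which is defective in DNA damage repair or cell cycle control.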

[3] = NCI Yeast Anticancer Drug Screen. Data for the sgs1 mgt1 strain (AID 161);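 note: 0% = growth of cultures given vehicle only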; details: S. cerevisiae sgs1 mgt1 strain, at 50.0 µM, stronger effect = higher value
How it was run: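 Compounds are added to genetically altered yeast, and growth is compared with cultures given vehicle alone to give percent inhibition.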

[4] = NCI Yeast Anticancer Drug Screen. Data for the cln2 rad14 strain (AID 165);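 note: 0% = growth equal to vehicle treated cultures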; details: S. cerevisiae cln2 rad14 strain, at 50.0 µM, stronger effect = higher value
How it was run: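 Growth inhibition, relative to vehicle-treated controls, is the read-out. The test organism is a yeast strain with defined genetic alterations, cln2 rad14.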

[5] = NCI Yeast Anticancer Drug Screen. Data for the bub3 strain (AID 167); details: S. cerevisiae bub3 mutant strain, at 50.0 µM, stronger effect = higher value
How it was run: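 Compounds were applied to a genetically altered yeast strain carrying a cell-cycle control defect. Growth inhibition was scored against vehicle-treated controls.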

[6] = NCI Yeast Anticancer Drug Screen. Data for the mlh1 rad18 strain (AID 175); details: S. cerevisiae mlh1 rad18 strain growth inhibition; at 50.0 µM; stronger effect = higher value
How it was run: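 Cells of a genetically altered yeast strain, deficient in DNA damage repair, were treated with compound. Their growth was then compared with that of vehicle-treated cultures to give inhibition.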

Compound	growth inhibition [1]	growth inhibition [2]	growth inhibition [3]	growth inhibition [4]	growth inhibition [5]	growth inhibition [6]
c1cc(C2O[C@H]3CCCN3[C@@H]2c2ccncc2)ccn1 (stereo partly specified)	-30.6%	-17.9%	1.15%	2.85%	-14.8%	-25.4%
C=C[CH2][Sn]([Br])([c]1ccccc1)[c]1ccccc1	99.3% (active)	99.2% (active)	99.2% (active)	98.8% (active)	98.8% (active)	99.3% (active)
CC(=O)[O][Hg][c]1cc[c]([Hg])s1	99.5% (active)	99.3% (active)	99.5% (active)	99.3% (active)	99% (active)	99.2% (active)
CCNC(=O)Oc1c(Cl)cc(S(=O)(=O)F)cc1Cl	43.6%	22.8%	32.1%	12.5%	16%	26.4%
NC(=O)C[N+](=O)[O-]	-16.9%	17%	-11.4%	11%	-2.35%	-2.2%
C/C=C/CC1(CC)C(=O)NC(=S)NC1=O	3.8%	7%	7.15%	9%	2.35%	13.6%
COc1ccc(C(=O)/C=C/c2ccccc2)cc1	2.05%	-7.25%	30.1%	2.45%	42.4%	19.4%
OC[C@@H](O)[C@@H](O)CO	3.2%	-0.25%	-12.1%	15.2%	-5.55%	10.1%
N[C@@H]1CCCC[C@@H]1N.O=P([O-])([O-])CN(CP(=O)([O-])[O-])CP(=O)([O-])[O-].[Pt+2]	-5.05%	-6.4%	-10.2%	14.9%	-0.1%	-21.1%
CC(Cl)CNC1CCCCC1 (stereo unspecified)	6%	-3.5%	-8.95%	-10.6%	-0.95%	-0.9%
C[N+](C)=C(Cl)Cl	1.75%	-30.1%	-8.1%	4.15%	-7.85%	-12.9%
CCOP(=O)(NC(C)(C)C)OCC	-15.1%	-54%	-21.4%	8%	-26.1%	-12.8%
O=[N+]([O-])c1ccc(N=Nc2ccc(N(CCCl)CCCl)cc2)cc1	-4.8%	14.1%	-1.25%	-14.9%	5%	23.5%
CCCCCCCCCCC(O)[C@H]1CCC(C2CC[C@H]([C@H](O)CCCCCCCCCCC(O)CC3=CC(C)OC3=O)O2)O1 (stereo partly specified)	2.15%	-5.15%	-13.3%	-10.7%	0.85%	5.2%
C[N+](C)(C)CC1CCCC/C1=N\O (stereo unspecified)	23.2%	0.3%	9.75%	39%	8.6%	39.3%
CC(C)COP(=O)(Cc1ccccc1)OCC(C)C	8.85%	5.65%	-0.5%	11.8%	5%	-6.2%
CC(=O)OC1CCC2(C)C(=CCC3C4C/C(=C\N5CCCC5)C(=O)C4(C)CCC32)C1 (stereo unspecified)	51%	99% (active)	46.8%	98.8% (active)	97.2% (active)	95.3% (active)
N#CC(OC1OC(C(=O)O)C(O)C(O)C1O)c1ccccc1 (stereo unspecified)	17.2%	-14.5%	-5.3%	3%	0.6%	2.25%
CCNCCc1ccc(N)cc1	5.05%	-2.95%	0.8%	-6.75%	1.85%	-2.65%
CCOP(=O)(CCP(=O)(OCC)OCC)OCC.C[CH2][Sn]([Cl])([Cl])[CH2]C	42.9%	52.1%	45.5%	46%	42.1%	41%
Cc1ccc([NH-])c([NH-])c1.[Cl][Pt+2][Cl]	22.1%	0.25%	30.4%	12.3%	-2.85%	13.7%

Compound	growth inhibition [1]	growth inhibition [2]	growth inhibition [3]	growth inhibition [4]	growth inhibition [5]	growth inhibition [6]
CCN(CC)CCn1c(=O)n(C)c2ccccc21	2.75%	-18.7%	-13.3%	-35%	-1.65%	20.9%
O=[N+]([O-])NC1=NCCN1CCCl	-17.2%	-13.6%	-4.6%	-25.1%	-12.6%	9.15%
CC(O)c1ccc(Br)cc1 (stereo unspecified)	-7.95%	13.3%	3.55%	-72.4%	-1.45%	16%
CC(C)=CCN=C(N)N	-9.15%	-51.1%	-17.3%	-8%	-37.1%	-28.7%
ClCCN(CCCN(CCCl)c1ccccc1)c1ccccc1	11.8%	12.7%	32.5%	-8.25%	-5.1%	-27.9%
O=c1[nH]cnc2c1ncn2-c1ccc(N(CCCl)CCCl)cc1	4.3%	12.7%	16%	-20.5%	-12.2%	15.2%
CC/C=C/C1(C(C)C)C(=O)NC(=O)NC1=O (tested in a mixture with another compound)	14.9%	0.35%	5.15%	-27.4%	0.3%	13.7%
OCC(S)CS (stereo unspecified)	17.4%	-26.4%	12.6%	2.9%	9.55%	-13.4%
O=C1OC(=O)C2CC3C(CC12)C1(Cl)C(Cl)=C(Cl)C3(Cl)C1(Cl)Cl (stereo unspecified)	-15.5%	-28.2%	-13.1%	-5.4%	-17.4%	3%
O=C(O)Cc1ccc(O)c(O)c1.[Pt].c1ccc([PH+](c2ccccc2)c2ccccc2)cc1.c1ccc([PH+](c2ccccc2)c2ccccc2)cc1	43.2%	33.9%	37.8%	42.5%	26.5%	63.9%
c1ccc(NC2CCN(C3(c4ccccc4)CCCCC3)CC2)cc1	-17.9%	-6.8%	-6.85%	-45.6%	-1.75%	-8.1%
CC1=C(C)C(=O)O[C@@H]([C@](C)(O)[C@]2(O)CC[C@@]3(O)[C@@H]4C[C@H]5O[C@]56[C@@H](O)C=CC(=O)[C@]6(C)[C@H]4CC[C@]23C)C1	14.9%	24.9%	10.7%	13.4%	20.1%	12.8%
C#CCN(C)C(=O)N(CC#C)N=O	15.2%	-4.95%	1.75%	-11%	-6.55%	-23.4%
Clc1cc[c]([Sb]2([c]3ccc(Cl)cc3)([c]3ccc(Cl)cc3)[O]C(C(Cl)(Cl)Cl)[O]2)cc1 (stereo unspecified)	98.3% (active)	98.5% (active)	98.2% (active)	98.2% (active)	97% (active)	97.8% (active)
Cc1cc(-c2ccccc2)cc(-c2ccccc2)[o+]1	2.3%	-2.55%	2%	-23%	1%	4.25%
Cc1cc(N(CCCl)CCCl)ccc1C1N(Cc2ccc(N(CCCl)CCCl)cc2)CCCN1Cc1ccc(N(CCCl)CCCl)cc1	0.8%	7.8%	-6.2%	-5.1%	-1.35%	25%
O=C(CCC1CCCCN1)Nc1ccc2c(c1)C(=O)c1ccc(NC(=O)CCN3CCCCC3)cc1C2=O (stereo unspecified)	6.2%	9.2%	-1.9%	9.3%	-12.6%	6.8%
S=P12OCCC(CO1)O2 (stereo unspecified)	8.2%	-9.35%	3.85%	-23.8%	-8.15%	-3.15%
CCOC(=O)C1C(c2ccco2)C2(C#N)C(=N)OC1(C)C2(C#N)C#N (stereo unspecified)	3.45%	12.3%	-39.5%	-0.9%	-36.8%	-52%
O=C1NC(=O)C(O)(Cc2ccccn2)C(=O)N1	9.9%	6.45%	13.5%	13.2%	-21.1%	-6.65%
